In ChEMBL document CHEMBL4513216, “Probing the Open Global Health Chemical Diversity Library for Multistage-Active Starting Points for Next-Generation Antimalarials” (ACS Infect Dis, 2020):
Screen size: about 69,000 compounds; about 8,600 (12%) showed an effect of 50% or more. For the sample, strong results were picked, then their nearest neighbours and some compounds at random.

test system: Plasmodium berghei; assay: Screen against P. berghei liver stage (PbLuc), transformed with Luciferase, at 10uM; format: functional, HepG2; settings: tested at 10 uM

Row | Structure (SMILES) | INHIBITION [%]
1 | Cc1n[nH]c(C)c1CCNC(=O)C1CCCN(Cc2ccco2)C1 (stereo not drawn) | -4.96
2 | COC(=O)C(C)(C)NC(=O)c1cnc(Cc2ccc(F)cc2)s1 | 92.8
3 | CCC(C)c1csc(NC(=O)c2sc(-c3nnc[nH]3)nc2C)n1 (stereo not drawn) | 37.8
4 | Cc1cnn(CC2CN(Cc3nccn3CC(F)(F)F)CCO2)c1 (stereo not drawn) | 29.7
5 | CCn1cc(NS(=O)(=O)c2ccc(Br)s2)c(C(=O)NCC(C)C)n1 | -0.217
6 | Cc1cc(NC(=O)CN2CCC(N3CCNC3=O)CC2)on1 | -71.2
7 | CS(=O)(=O)Cc1ccc(CNC(=O)N2CCC(C(N)=O)C2)cc1 (stereo not drawn) | 2.97
8 | Cc1ccccc1CN(Cc1ccc(S(C)(=O)=O)cc1)CC(C)C | 78.9
9 | CCCc1nc(CNC(C)Cn2cccn2)cs1 (stereo not drawn) | -31.5
10 | Cc1c(CNS(=O)(=O)c2cccc(COC(C)C)c2)cnn1C | 57.5
11 | Cn1cc(CN2CCC(c3ccncc3)CC2)cn1 | 23.35
12 | O=C(O)C1CCCN(C(=O)CCn2ccc3c(Br)cccc32)C1 (stereo not drawn) | 34.2
13 | CC(=O)N1CCN(Cc2ccc(F)cc2)CC2(CC(=O)N(C)C2)C1 (stereo not drawn) | -6.05
14 | O=C(Cc1ccsc1)N1CCCCC1c1ccn2ccnc2n1 (stereo not drawn) | 47.1
15 | CCc1nccn1CCC(=O)N1CCN(c2ccccc2C)CC1C (stereo not drawn) | 66.7
16 | Cc1nc(Nc2cnccn2)cc(C2CCCN2C2CCOCC2)n1 (stereo not drawn) | 25.6
17 | O=C(c1ccncc1)N1Cc2ccccc2OC2(CCOCC2)C1 | 20.5
18 | O=C(c1ccc(S(=O)(=O)NCCc2ccccn2)cc1)N1CCCC1 | 30.3
19 | Cc1n[nH]c(C)c1Sc1ccccc1NC(=O)CN1CCCC1 | 3.17
20 | Cc1nc(NS(=O)(=O)c2cccc(F)c2C)no1 | 74.5
21 | Cc1ccc(OCC(C)NS(=O)(=O)N(C)C)cc1 (stereo not drawn) | 51.5
22 | CCOCC(=O)N1C[C@H]2CC[C@@H](C1)N(Cc1ccccn1)C2=O | 28.7
23 | O=C(Nc1cccc(F)c1)C1=NOC2(CCNCC2)C1 | -2.41
24 | CN1CCC(Cc2noc(CC3CC3)n2)CC1 | 48.8
25 | O=C(CC1=CCCCC1)Nc1ncn(CC(=O)N2CCCCCC2)n1 | -18.4
26 | NC(=O)c1cn[nH]c1C1CCCN1C(=O)c1ccccn1 (stereo not drawn) | 11.8

Row | Structure (SMILES) | INHIBITION [%]
27 | COC(=O)N1C[C@@H]2CC[C@H]1CN(Cc1cscn1)C2 | -14.8
28 | Cc1ncsc1C(=O)N1CCCC1c1c(C)nn(C)c1C (stereo not drawn) | 16.6
29 | COCCCNC(=O)CN(C)C(=O)c1ccccc1O | 20.4
30 | Cc1cc(N2CCN(C(=O)Cc3ccc4c(c3)OCO4)CC2)cc(C)n1 | 52.2
31 | Cc1ncsc1C(=O)NC1CCN(CCC(N)=O)CC1 | 24
32 | CN(Cc1cnc(N)nc1)CC1CCCN(CCc2ccc(Cl)cc2)C1 (stereo not drawn) | -7.94
33 | CCc1cnc(N)nc1NCc1ccc(OC)cc1OC | 73.8
34 | CCN(Cc1ccoc1)C(=O)Nc1ccccc1CN(C)C(C)=O | 6.99
35 | CCCc1noc(CNc2cc(C[S+](C)[O-])ccc2Cl)n1 (stereo not drawn) | 30.9
36 | CN(Cc1ccncc1)C1CC2(CCN(c3ncccn3)CC2)C1 | 58.7
37 | CC(C)(C)c1cc(C(=O)N2CCC(c3cnccn3)CC2)[nH]n1 | 29.9
38 | Cc1cc(C(=O)N2CCC3(CC2)CC(c2cccnc2)C(=O)N3)no1 (stereo not drawn) | -31.3
39 | Cc1cc(C(=O)N2CCCC3(CNC(=O)O3)C2)c2c(C)nn(C)c2n1 (stereo not drawn) | 54.1
40 | NC1CCC(n2cc(C(=O)N[C@H]3CCCc4ccccc43)nn2)CC1 (stereo partly drawn) | 16.6
41 | CC(C)CC1SCC(=O)Nc2c1cnn2C1CCCC1 (stereo not drawn) | -37.2
42 | O=C1NCCN1C1CCN(c2ccnc(-c3ccccc3)n2)CC1 | 73.1
43 | CCn1nc(C)c(CCNC(=O)C2CCCN(C(=O)COC)C2)c1C (stereo not drawn) | -13.6
44 | Cc1nn(C)c2ncc(C(=O)N3CCNC(=O)C3)cc12 | 1.86
45 | O=C(CC1CC1)N1C[C@@H]2CCN(c3cccnc3)C[C@@H]2C1 | 19.8
46 | CC(C)Sc1ccc(C(C)Nc2nc3c(cnn3C)c(=O)[nH]2)cc1 (stereo not drawn) | 76.8
47 | NC(=O)CN1CCOCC(Cc2ccccc2)C1 (stereo not drawn) | -4.51
48 | COC(=O)CNC(=O)Cn1ccc2cccc(OC)c21 | 48.9
49 | CN1CCN(c2ccc(C(=O)N3CCCC(c4ncc[nH]4)C3)cc2)CC1 (stereo not drawn) | 3.3
50 | Cc1oc(-c2ccsc2)nc1CC(=O)NCCCS(C)(=O)=O | 5.05
51 | O=C(c1ccc[nH]1)N1C[C@@H]2CC[C@H]1CN(c1ncccn1)C2 | -16.5
52 | Cc1ccncc1C(=O)N1CCCC(C(=O)CCc2ccccc2)C1 (stereo not drawn) | -34.8

Row | Structure (SMILES) | INHIBITION [%]
53 | CNC(=O)C1(C)CN(Cc2cn(C)c3ccc(F)cc23)CCO1 (stereo not drawn) | 3.48
54 | CC(=O)N1CCCN(C(=O)NCCNc2ccccn2)CC1 | 16.533
55 | CC(C)(C)c1n[nH]cc1CNC1CCC(O)CC1 (stereo not drawn) | 5.87
56 | Cc1nc(C2CCCN(C(=O)c3ccoc3)C2)no1 (stereo not drawn) | 11.6
57 | c1cnnc(N2CCCC(NCc3cccc4c3OCCCO4)C2)c1 (stereo not drawn) | 11.9
58 | COc1ccc(CN2CCC3(CC2)CCN(CC2CC2)C3=O)cc1 | 52.4
59 | CC(C)N1CCCC(C(=O)N(C)CCCc2cnn(C)c2)C1 (stereo not drawn) | 51
60 | COc1ccc(N2CCN(C(=O)COc3c(C)occc3=O)CC2)cc1 | -1.99
61 | C[C@H]1C[C@@H]2CCN(C(=O)c3ccccn3)C[C@H]2O1 | -0.813
62 | CC(=O)N1N=C(c2ccccc2)OC1C(=O)NCC(=O)OC(C)(C)C (stereo not drawn) | 28.3
63 | CC(O)CN1CCN(C(=O)c2cc(Cl)cc3cccnc23)CC1 (stereo not drawn) | 2.75
64 | Cc1nc(N2CCOCC2)ncc1-c1cc(O)nc(N2CCCCC2)n1 | 20.9
65 | N#Cc1ccccc1N1CCCN(C(=O)CCc2cccs2)CC1 | -29.1
66 | CC(C)N1[C@@H](C(=O)NCCN(C)C)C[C@H]2CN(c3ncccn3)C[C@H]21 | 37.8
67 | CCNc1ncc(C(=O)NCCc2csc(CSC)n2)cn1 | 51.8
68 | CCc1nc(C2CCCN2CC(=O)Nc2nnc(C)s2)no1 (stereo not drawn) | -11.9
69 | Cc1cc(F)ccc1CNCc1cccc(C(=O)N2CCCC2)c1 | 7.67
70 | O=C(NC1CC1)C1[C@H]2CN(Cc3ccc(-c4cc[nH]n4)s3)C[C@@H]12 (stereo partly drawn) | 33.3
71 | COc1cc2c(cc1CNC(=O)C(C)n1ccnc1C(C)C)OCCO2 (stereo not drawn) | 42.3
72 | CNC(=O)c1cccc(C2CNCCN2C(=O)c2ccn(C)n2)c1 (stereo not drawn) | 33.7
73 | CCOc1ccc(C(=O)CCC(=O)NCCc2nncn2CC)cc1C | 15
74 | COC(=O)c1cc(C2CC2)nc2c(Cl)cnn12 | 20.9
75 | O=C(NCCc1cccs1)[C@H]1CO[C@H]2CCNC[C@H]2C1 | 39.8
76 | COCC(=O)N1CCCC1c1nc(O)cc(C(C)C)n1 (stereo not drawn) | 0.301
77 | COc1ncccc1CNC(=O)c1cc(Cl)ccn1 | -22.8
78 | CC(=O)c1cccc(-c2c[nH]c(C)n2)c1 | -30.5

Row | Structure (SMILES) | INHIBITION [%]
79 | CCC(C(=O)NC1CCCC1)n1ccc2ncccc2c1=O (stereo not drawn) | -13.2
80 | CCNC(=O)CC1CC2(CCN(C(C)=O)CC2)c2cc(F)ccc21 (stereo not drawn) | 31.4
81 | CC(=O)N1CCCCCC1C1CCN(Cc2nc(C(C)C)no2)CC1 (stereo not drawn) | 8.11
82 | CC1(C)CC(N(Cc2ccccc2)Cc2ncc[nH]2)CC(C)(C)N1 | 10.26
83 | CC(=O)N1CCCN(Cc2csc(-c3ncccn3)n2)CC1 | 30.8
84 | Cc1ccc2nc(CN3CCN(C4CCCCC4)C(=O)C3)cc(O)c2c1 | -46.2
85 | O=C1NC2(CCN(Cc3cccnc3)CC2)CC1c1cccnc1 (stereo not drawn) | -12.1
86 | Cc1nc(CNC(C)c2cccc(N3CCCC3=O)c2)cs1 (stereo not drawn) | 22.7
87 | CN(C)S(=O)(=O)c1ccc(CN2CCCC2c2cccs2)o1 (stereo not drawn) | 22.3
88 | CC(C)(C)c1ccc(OCC(=O)O)c(CN2C[C@H]3CC(O)C[C@H]3C2)c1 (stereo partly drawn) | 40.55
89 | CCc1cc(N(C)Cc2[nH]nc3c2CCC3)nc(N2CCOCC2)n1 | 51.1
90 | CC(C)c1nccn1C1CCCN(C(=O)c2ccnc(N(C)C)c2)C1 (stereo not drawn) | 42.9
91 | CCc1nc(CN2CCCC(NCc3nc(C)c(C)o3)C2)no1 (stereo not drawn) | -2.19
92 | COc1cccc(C(C(=O)O)N2CCC(Cn3cccn3)CC2)c1OC (stereo not drawn) | 19.8
93 | COc1cc2nc(NCCN3CCNC3=O)cc(C)c2cc1OC | -13.4
94 | COC(=O)c1cccc(CN(C)C(C)c2ccccn2)c1 (stereo not drawn) | 14.8
95 | Cc1noc(C)c1CN(Cc1cccs1)C1CCS(=O)(=O)C1 (stereo not drawn) | 36.1
96 | Cc1[nH]c2c(C)ccc(C)c2c1CC(=O)NCC(O)c1cccnc1 (stereo not drawn) | 76.5
97 | CC(CNS(C)(=O)=O)c1ccc(F)c(F)c1 (stereo not drawn) | 60.4
98 | O=C(c1ccoc1)N1CC[C@H]2C[C@@H](c3nnc(C4CC4)o3)O[C@@H]2C1 | 35.8
99 | CCOC(=O)N1CCN(C(=O)c2sc(-c3ccc(F)cc3)nc2C)CC1 | 18.8
100 | CCc1ccc(C(=O)O)cc1S(=O)(=O)N(C)c1cccc(C#N)c1 | 24.4
101 | O=C(Cc1cccc(F)c1)NCCNCc1cccnc1 | 33.3
102 | O=C(CCn1cncn1)N1CCC2(CC1)[C@H](O)C[C@@H]2OCCO | 12.7
103 | Cc1ccc(CN2CC[C@@H]3[C@@H](CO[C@H]3CN(C)C)C2)o1 | 61.1
